Screens (PubChem BioAssay)
Compounds with a hit are over-represented: about 19% of the library has one in this group of screens.
HT1080 IDH1KD tx – toxicity to HT-1080 IDH1 knockdown cells (counter line). AID 686971. Potency, µM (highest dose often 46.1 µM), for inactives: at the top dose activity, negative = toxicity, actives largely listed as cytotoxic. HT-1080 IDH1 knockdown viability, ATP luminescence, 48 h. 360,000 tested, 2% active;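 also: potency is read from the fitted curve at half-maximal effect; 0% = DMSO wells and -100% = cell-free medium wells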
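HT-1080-IDH1KD cells (IDH1 knocked down), 750/well in RPMI with 5% FBS, treated with compound 48 h at 37 degrees C. Viability by CellTiter-Glo luminescence, normalised to DMSO and no-cell wells; concentration-response curves classed.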
IL1B secr inh – inflammasome signaling inhibition, IL-1 beta readout; THP-1 LPS/ATP IL-1B secretion, AlphaLISA, 16 h; hits give low values; activity change, % at 57.5 µM; 360,000 tested, 4.7% active; in the data active = activity change below about -50%; inconclusive = mostly about -30% to -49%
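THP-1 cells pretreated 1 hr with compounds (up to 57.5 uM final), then stimulated with LPS (250 ng/mL final) plus ATP (1.25 mM final); secreted IL-1B measured by AlphaLISA after 16 hr, decreased signal indicating inhibition.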
HT1080NT lethal – kills 2HG-producing HT-1080-NT fibrosarcoma cells. HT-1080-NT fibrosarcoma viability, CellTiter-Glo ATP luminescence, 48 h. 360,000 tested, 1.6% active. AID 686970. Potency, µM (titrated, usually from 46.1 µM), for the others: at the highest dose activity, negative = less viability, most hits filed as cytotoxic;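 also: NT is the 2HG producing partner of a matched IDH1 knockdown line; potency is read from the fitted curve at half-maximal effect; 0% = DMSO-treated cells and -100% = media-only wells without cells; nearly all actives have a fitted effect of over 55% in size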
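Luminescent CellTiter-Glo readout after 48 hours of compound exposure at 37 degrees C defined viability of HT-1080-NT cells. Activity was normalized to DMSO wells and cell-free media wells; concentration-response curves were fitted and assigned curve classes.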
DT40 TDP1 CPT – DT40-hTDP1 cell growth loss with CPT; chicken DT40 Tdp1-/-;hTDP1 cells + 20 nM CPT, ATP luminescence, 48 h; Potency, µM (highest dose often 46.2 µM), inactives show at the top dose activity change, negative = growth inhibition, hits mostly inhibitors; 420,000 tested, 12% active; AID 686979; also: potency is read from the fitted curve at half-maximal effect; nearly all actives have a fitted effect of over 55% in size
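Cell growth measured by CellTiter-Glo luminescence after a minimum 48 h, 37 C compound exposure with 20 nM CPT in Tdp1-knockout DT40 cells stably expressing hTDP1, seeded 400/well; qHTS titration format.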
uPA surface inh – inhibitors of cell surface uPA generation | cell surface uPA generation assay, qHTS | Potency, µM (highest dose often 38.3 µM), without a hit: at the top dose activity change, negative = inhibition, usual class: inhibitors | 330,000 tested, 0.31% active | AID 540303; active = well fitted inhibition curve with a large enough effect; inconclusive = small, poorly fitted or top-dose-only effect; inactive = no such curve, though single readings can be large or run the other way; tested in mouse RAW 264.7 cells; also: potency is read from the fitted curve at half-maximal effect; nearly all actives have a fitted effect of over 55% in size
DT40 TDP1 no CPT – qHTS for Inhibitors of human tyrosyl-DNA phosphodiesterase 1 (TDP1): qHTS in cells in absence of CPT; 420,000 tested, 15% active; AID 686978, 2013; DT40 Tdp1-/- hTDP1 cells, no CPT, ATP luminescence, 48 h; Potency, µM (series often up to 46.2 µM), for inactives: at the top dose activity change, negative = growth inhibition, most hits filed as inhibitors; also: potency is read from the fitted curve at half-maximal effect; nearly all actives have a fitted effect of over 55% in size
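Growth of hTDP1-complemented DT40 Tdp1-knockout cells is measured by ATP luminescence after at least 48 hr compound exposure at 37 °C, with DMSO substituting for the 20 nM CPT used in the parallel screen.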
* marks the source's active call; other numbers are inactive results; i = inactive; ? = inconclusive; nt = no result shown; [ ] = remark or other dose. Unless noted, calls follow the shape of the dose curve; as a rule, active = well fitted curve in the direction sought with a large enough effect; inconclusive = small, poorly fitted or top-dose-only effect, or another doubt; inactive = no such curve, though single readings can be large; an effect the other way counts as inactive or inconclusive. Unless noted, % is scaled to controls: 0 for no effect and ±100 for the full control effect.

SMILES | HT1080 IDH1KD tx | IL1B secr inh | HT1080NT lethal | DT40 TDP1 CPT | uPA surface inh | DT40 TDP1 no CPT
COc1ccc(-c2oc3ncn4nc(COc5ccc(Cl)cc5)nc4c3c2-c2ccc(OC)cc2)cc1 | nt | nt | nt | -25% | nt | -27%
O=C(Nc1ccc2c(c1)OCCO2)C1c2ccccc2OCC(=O)N1Cc1ccccc1 (configuration not stated) | -11% | 6 | -4% | -22% | nt | 1%
Cc1onc(-c2ccccc2)c1C(=O)Nc1nc2c(s1)C(=O)CC(C)(C)C2 | 1% | 10 | -3% | -10% | -2% | -27%
COc1ccc(-c2ccc3[nH]c4c(c3c2)CCN2C(=O)[C@@H]([C@H](C)O)[C@@H](N(C)C(=O)Nc3ccccc3)C[C@@H]42)cc1 | 16µM* | -26 | 23µM* | 13µM* | nt | 6.5µM*
COc1ccc(Oc2nc3c(c(=O)n(Cc4ccc(Br)cc4)c(=O)n3C)n2C)cc1 | nt | nt | nt | -3% | nt | ?
Cc1cccc(NC(=O)CC2C(=O)NCCN2C(=S)Nc2ccccc2)c1 (configuration not stated) | -6% | -61* | -1% | -1% | 6% | -1%
CCC(CC)=NNc1cccc([N+](=O)[O-])c1 | ? | 0 | -23% | -13% | 6% | -27%
CCOc1ccc(S(=O)(=O)N2CCN(C(=O)c3cc(C4CC4)nn3-c3ccccc3)CC2)cc1 | -14% | -25 | 0% | 21µM* | 1% | 18µM*
CCc1csc(CCNC(=O)C2CCC(=O)N(CCc3cccc(F)c3)C2)n1 (configuration not stated) | -22% | i | 0% | -29% | -6% | -9%
CCC(=O)NCC(c1cccs1)N1CCOCC1 (configuration not stated) | 8%[9.24 µM] | 24 | 1% | ? | 9% | -11%
Brc1ccc(OCCOCCOc2cccc3cccnc23)cc1 | -8% | ? | 0% | ? | 6% | 23µM*
CCNC(=O)C1CCCN(C(=O)c2ccc(C#N)cc2)CC1 (configuration not stated) | 8% | 23 | 29% | -19% | nt | -1%
CCOC(=O)Cc1csc(NC(=O)Cc2ccc(C)cc2)n1 | 13% | 4 | 9% | -5% | 1% | -19%
COc1cc(C(=O)N(Cc2cc3ccc(C)cc3nc2N(C)C)C2CC2)cc(OC)c1OC | nt | nt | nt | 15%[9.04 µM] | nt | ?
Cc1cc(N)n2nc(-c3ccccc3)cc2n1 | ? | -72* | ? | -38% | -14% | ?
CCCCc1nnc(NC(=O)c2ccccc2OCc2c(C)noc2C)s1 | 3% | -3 | 0% | 16µM* | 13% | 23µM*
Cc1cc(-n2c(SCc3ccccc3F)nc3n[nH]c(C)c3c2=N)ccc1Cl | 21µM* | 0 | ? | ? | 10% | ?
COc1ccc(C(=O)C2CCN(CC(=O)Nc3ccc(C)cc3)CC2)cc1 | -7% | -10 | ? | -22% | -2% | 29µM*
C/C(=N\OCc1ccccc1)c1c(O)cc(C(C)C)n(-c2ccccc2)c1=O | 0% | 14 | 3% | -27% | 2% | -17%
Cc1c(N)cc2c(c1N)C(C)(C)CC2(C)C | 21% | 50 | 12% | -28% | 0% | -26%
O=C(NCCc1ccc(Cl)cc1)c1cnc2sc(N3CCOCC3)nn2c1=O | nt | nt | nt | -4% | nt | 1%
Cc1cc(S(=O)(=O)NC[C@H]2O[C@@H](n3ccc(N)nc3=O)[C@H](O)[C@@H]2O)c(C)s1 | 1% | 7 | 3% | -11% | nt | -20%
Cc1cccc(OCC(=O)NCCCNC(=O)c2cnccn2)c1 | -8% | -11 | -5% | -23% | -8% | -9%
c1ccc2oc(-c3[nH]ncc3CN(Cc3ccncc3)CC3CCCO3)cc2c1 (configuration not stated) | 1% | -1 | 8% | ? | -4% | 26µM*
CCn1c(SCc2ccc(Cl)cc2)nc2nc3c(cc2c1=O)CCCC3 | -18% | ? | 1% | ? | 2% | ?
SMILES | HT1080 IDH1KD tx | IL1B secr inh | HT1080NT lethal | DT40 TDP1 CPT | uPA surface inh | DT40 TDP1 no CPT
COc1ccccc1N=c1oc2cc(O)ccc2cc1C(=O)NCC1CCCO1 (configuration not stated) | 2% | -1 | -1% | ? | 0% | ?
O=[N+]([O-])c1ccc(N=Cc2ccc(Br)c([N+](=O)[O-])c2)cc1 | -14% | -99* | ? | 5.2µM* | -8% | 5.2µM*
COc1ccccc1N1CCN(C(=S)Nc2cccc(C)c2)CC1 | ? | -14 | -26% | 23µM* | -9% | 23µM*
CC(=O)NC1=NN(C(C)=O)C(C)(c2cccnc2)S1 (configuration not stated) | ? | -1 | -3% | 13% | -2% | -3%
CCCCc1ccccc1NC(=S)NC1CCCC1 | -12% | -7 | -17% | ? | -4% | 18µM*
CS(=O)(=O)c1[nH]nc(-c2cccc(Cl)c2)c1C#N | 15% | nt | 19% | 0% | 1% | -1%
Cc1cc(OCCCn2c(CCNC(=O)C3CCCCC3)nc3ccccc32)ccc1Cl | nt | nt | nt | 6.5µM* | nt | 7.3µM*
CCOC(=O)c1cnc2ccc(OCC)cc2c1N(C)Cc1ccccc1 | ? | -71* | ? | ? | -2% | 23µM*
COc1ccc(OC)c(Nc2ncnc3ccc(Br)cc23)c1 | -1% | 25 | -7% | ? | -8% | ?
CCOc1ccc(NC(=O)c2ccc(Cl)c(NC(=O)c3ccco3)c2)cc1 | -29% | 11 | 1% | 9% | -5% | -19%
COc1cc(/C=C2\SC(=S)N(NC(=O)c3cccc(O)c3)C2=O)ccc1O | -24% | -8 | -19% | 16µM* | -8% | 23µM*
CCN(C(=O)CN1C(=O)S/C(=C\c2cccc(OC)c2)C1=O)C1CCS(=O)(=O)C1 (configuration not stated) | -7% | 0 | 6% | ? | -4% | 8%
COc1cc(CNCc2ccccc2)c(Br)cc1OC1CCCC1 | ? | -55* | ? | ? | -5% | ?
CCCCN1C(=O)C(CC(=O)NCC2CCCCC2)CC(C(=O)N2CCOCC2)=C1C (configuration not stated) | 4% | 15 | -4% | -12% | nt | -26%
CN(C)C(=O)c1ccc(-c2cncnc2N(C)Cc2ccco2)cc1 | nt | nt | nt | -2% | nt | 10%
Cn1cc([N+](=O)[O-])c(C(=O)Nc2ccc3nc(-c4ccccc4)[nH]c3c2)n1 | ? | 59 | ? | ? | -9% | 18µM*
CC1CCCCN1S(=O)(=O)c1cc2c3c(c1)CC(=O)N3CCC2 (configuration not stated) | nt | nt | nt | -18% | nt | ?
Cc1cc(C)cc(C(O)c2ncc(-c3ccccc3Cl)[nH]2)c1 (configuration not stated) | 21µM* | 0 | ? | ? | nt | ?
CCOC(=O)c1cnc(SC)nc1Oc1cccc(NC(=O)c2ccc(C)cc2)c1 | 10%[9.24 µM] | 25 | 13% | ? | -2% | 15µM*
